Active and inactive are the calls of the source. Unless noted, no rule for the calls is given here.
How the values were obtained:
[1] = system: Wnt5a (protein binding on small-molecule microarray); test: Wnt5a binders on small-molecule microarray, primary screen, biophysical, 635/667 nm fluorescence (AID 1142); conditions: 635 nm fluorescence, higher = more signal;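 also: fluorescence read at 667 nm with signal to noise per printed feature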
[2] = cell viability in Huh7 cells, primary screen, cytotoxicity control for HCV replication inhibitor project, CellTiter-Glo luminescence, basal, 48 h (AID 1143); conditions: Huh7 HCV replicon, higher = more signal, called active from +8 up or from −8 down;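 also: Huh7 hepatoma cells carrying a hepatitis C replication reporter with no stimulus; test concentration not given here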
[3] = P. aeruginosa biofilm formation inhibitors, primary screen, PAO1 strain, BacTiter-Glo luminescence, LB-PBS (AID 1144); conditions: 12 h, higher = more signal
[4] = CREB reporter modulators without forskolin, primary screen, cell-based, PC12, CRE-LacZ reporter, unstimulated (AID 1145); conditions: no forskolin, luminescence, 4.5 h, higher = more signal, called active from +8 up or from −8 down
[5] = CREB reporter modulators under forskolin, primary screen, cell-based, PC12, CRE-LacZ reporter, forskolin-stimulated (AID 1146); conditions: luminescence, 4.5 h, higher = more signal, called active from +8 up or from −8 down;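 also: PC12 cells with 6xCRE LacZ reporter stimulated by forskolin 10 µM; beta-galactosidase reporter signal reflecting CREB driven transcription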
[6] = molecular target: Streptavidin (Streptomyces avidinii) (UniProt P22629); test: streptavidin binders on small-molecule microarray, primary screen, artefact control for SMM compound annotation, biophysical, 635/667 nm fluorescence (AID 1147); conditions: streptavidin binding, higher = more signal;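 also: signal reflects streptavidin binding to arrayed compounds as a control protein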
Streptavidin (Streptomyces avidinii), sequence (P22629 whole entry, looked up): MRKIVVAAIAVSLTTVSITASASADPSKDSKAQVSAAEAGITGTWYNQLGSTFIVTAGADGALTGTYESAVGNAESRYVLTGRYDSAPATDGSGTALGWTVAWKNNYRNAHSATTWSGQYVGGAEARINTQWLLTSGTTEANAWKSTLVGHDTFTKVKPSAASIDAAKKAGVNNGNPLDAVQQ

[7] = small-molecule binders of probe aInhba, primary screen, biochemical, small-molecule microarray, 635/667 nm fluorescence (AID 1148); conditions: higher = more signal;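 also: score merges 667nm spot fluorescence with signal-to-noise for antibody binding to printed compounds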
Torsin-1A (Homo sapiens) [8] = molecular target: Torsin-1A (Homo sapiens) (UniProt O14656); test: torsin A binders from cell lysate, primary screen, small-molecule microarray, wild-type, 635/667 nm (AID 1149); conditions: COS7 hTOR1A-WT lysate, 635 nm fluorescence, higher = more signal
Torsin-1A (Homo sapiens), sequence (O14656 whole entry, looked up): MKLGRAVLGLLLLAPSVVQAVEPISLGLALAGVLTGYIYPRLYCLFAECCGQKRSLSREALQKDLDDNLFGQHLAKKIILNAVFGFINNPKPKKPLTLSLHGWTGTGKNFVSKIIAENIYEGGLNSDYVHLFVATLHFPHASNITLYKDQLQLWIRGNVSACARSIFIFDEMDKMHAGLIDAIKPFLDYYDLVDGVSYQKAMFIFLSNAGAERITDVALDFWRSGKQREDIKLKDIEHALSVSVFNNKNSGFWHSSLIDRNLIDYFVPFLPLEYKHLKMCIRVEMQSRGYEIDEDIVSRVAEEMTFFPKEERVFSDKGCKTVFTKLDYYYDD

Torsin-1A (Homo sapiens) [9] = molecular target: Torsin-1A (Homo sapiens) (UniProt O14656); test: small-molecule binders of mutant TOR1A in lysate, primary screen, cell lysate, small-molecule microarray, COS7 lysate, 635/667 nm fluorescence (AID 1150); conditions: COS7 hTOR1A mutant lysate, 635 nm fluorescence, higher = more signal;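 also: score pools 667 nm emission and signal to noise measuring lysate protein binding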
[10] = system: Sonic hedgehog protein (Shh); test: small-molecule binders of Shh protein, primary screen, biochemical, small-molecule microarray, 635/667 nm fluorescence (AID 1151); conditions: small-molecule microarray binding, 635 nm fluorescence; higher = more signal;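 also: Shh protein binding to compounds spotted on small-molecule microarray slides; score combines spot fluorescence intensity with signal-to-noise across triplicate slides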
[11] = E. coli DRC41 culture turbidity changes, primary screen, E. coli filamentation inducer project, strain DRC41, OD650, 48 h (AID 1152);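 also: E. coli MC1000 strain DRC41 lacking acrAB efflux pump and sulA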; conditions: E. coli DRC41 (acrAB sulA), higher = more signal, called active from +8 up or from −8 down
[12] = small-molecule binders of probe aLefty1, primary screen, biochemical, small-molecule microarray, 635/667 nm fluorescence (AID 1153); conditions: higher = more signal;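 also: score merges spot fluorescence with signal-to-noise ratio from the scanned slide images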
[13] = PSAC antagonists in infected red cells, primary screen, cell-based, P. falciparum Indochina, OD700, 1 h (AID 1154); conditions: P. falciparum Indochina infected RBC osmotic lysis, higher = more signal, called active from +8 up or from −8 down
[14] = PSAC antagonists in infected red cells, primary screen, cell-based, P. falciparum Indochina, OD700, 2 h (AID 1155);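 also: lysis reports solute entry through the parasite surface anion channel PSAC; channel blockers reduce lysis of infected cells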; conditions: P. falciparum Indochina infected erythrocytes, osmotic lysis OD700; higher = more signal, called active from +8 up or from −8 down
[15] = osmotic lysis modulators in infected erythrocytes, primary screen, PSAC antagonist project, cell-based, P. falciparum Indochina, OD700, 3 h (AID 1156); conditions: higher = more signal, called active from +8 up or from −8 down
[16] = PSAC antagonists in infected red cells, primary screen, cell-based, P. falciparum Indochina, OD700, 18 h (AID 1157); conditions: P. falciparum Indochina infected erythrocytes, osmotic lysis OD700, 18 h; higher = more signal, called active from +8 up or from −8 down
[17] = modulators of S6 phosphorylation in cells, primary screen, cell-based, A549, cytoblot, luminescence, serum-stimulated (AID 1158); conditions: A549 phospho-S6 cytoblot, 5 h, higher = more signal;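 also: serum-stimulated A549 lung adenocarcinoma cells; signal is phosphorylated S6 detected by cytoblot immunostaining with HRP secondary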
[18] = molecular target: NADPH oxidase 2 (Homo sapiens) (UniProt P04839); test: NOX2-dependent H2O2 signal modulators, primary screen, NOX inhibitor project, cell-based, HEK293-NOX2, PMA-stimulated, Amplex Red fluorescence (AID 1159); conditions: 45 min, higher = more signal, called active from +8 up or from −8 down; also: test concentration not given here
NADPH oxidase 2 (Homo sapiens), sequence (P04839 whole entry, looked up): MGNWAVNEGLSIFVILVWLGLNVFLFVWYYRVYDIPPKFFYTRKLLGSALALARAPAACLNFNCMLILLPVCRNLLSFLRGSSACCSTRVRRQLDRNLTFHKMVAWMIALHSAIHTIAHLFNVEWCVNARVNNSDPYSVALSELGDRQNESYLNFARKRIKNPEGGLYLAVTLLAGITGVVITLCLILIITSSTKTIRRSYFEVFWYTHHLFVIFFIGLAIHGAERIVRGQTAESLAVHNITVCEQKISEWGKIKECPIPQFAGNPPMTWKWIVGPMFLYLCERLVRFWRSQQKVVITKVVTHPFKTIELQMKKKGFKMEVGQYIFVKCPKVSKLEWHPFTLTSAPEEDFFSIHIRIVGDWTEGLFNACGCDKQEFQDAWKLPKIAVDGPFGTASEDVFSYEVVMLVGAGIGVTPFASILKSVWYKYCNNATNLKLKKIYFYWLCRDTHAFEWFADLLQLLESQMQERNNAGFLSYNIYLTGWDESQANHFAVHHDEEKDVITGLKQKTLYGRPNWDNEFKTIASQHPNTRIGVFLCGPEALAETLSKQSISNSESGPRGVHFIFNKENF

[19] = molecular target: NADPH oxidase 4 (Homo sapiens) (UniProt Q9NPH5); test: NOX4-dependent H2O2 signal modulators, primary screen, NOX inhibitor project, cell-based, HEK293-NOX4, tetracycline-induced, Amplex Red fluorescence (AID 1160); conditions: 45 min, higher = more signal, called active from +8 up or from −8 down
NADPH oxidase 4 (Homo sapiens), sequence (Q9NPH5 whole entry, looked up): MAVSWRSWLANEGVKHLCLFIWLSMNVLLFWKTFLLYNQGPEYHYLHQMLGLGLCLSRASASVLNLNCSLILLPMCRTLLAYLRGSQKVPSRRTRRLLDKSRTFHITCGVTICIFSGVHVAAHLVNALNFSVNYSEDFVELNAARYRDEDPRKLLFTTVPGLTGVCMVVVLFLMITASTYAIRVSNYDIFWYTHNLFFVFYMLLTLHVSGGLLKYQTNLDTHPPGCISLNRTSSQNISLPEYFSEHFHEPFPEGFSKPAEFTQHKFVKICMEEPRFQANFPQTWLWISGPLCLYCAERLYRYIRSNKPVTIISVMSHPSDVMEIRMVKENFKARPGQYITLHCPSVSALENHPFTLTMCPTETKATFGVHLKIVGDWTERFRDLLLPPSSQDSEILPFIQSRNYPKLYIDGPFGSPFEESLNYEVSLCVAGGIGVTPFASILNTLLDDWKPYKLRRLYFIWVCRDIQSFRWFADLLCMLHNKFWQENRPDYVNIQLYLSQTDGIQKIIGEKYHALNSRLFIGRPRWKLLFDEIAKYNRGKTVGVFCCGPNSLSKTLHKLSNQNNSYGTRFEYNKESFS

[20] = molecular target: NADPH oxidase 5 (Homo sapiens) (UniProt Q96PH1); test: NOX5-dependent H2O2 signal modulators, primary screen, NOX inhibitor project, cell-based, HEK293-NOX5, Amplex Red fluorescence (AID 1161); conditions: HEK293-NOX5, ionomycin, 45 min, higher = more signal
NADPH oxidase 5 (Homo sapiens), sequence (Q96PH1 whole entry, looked up): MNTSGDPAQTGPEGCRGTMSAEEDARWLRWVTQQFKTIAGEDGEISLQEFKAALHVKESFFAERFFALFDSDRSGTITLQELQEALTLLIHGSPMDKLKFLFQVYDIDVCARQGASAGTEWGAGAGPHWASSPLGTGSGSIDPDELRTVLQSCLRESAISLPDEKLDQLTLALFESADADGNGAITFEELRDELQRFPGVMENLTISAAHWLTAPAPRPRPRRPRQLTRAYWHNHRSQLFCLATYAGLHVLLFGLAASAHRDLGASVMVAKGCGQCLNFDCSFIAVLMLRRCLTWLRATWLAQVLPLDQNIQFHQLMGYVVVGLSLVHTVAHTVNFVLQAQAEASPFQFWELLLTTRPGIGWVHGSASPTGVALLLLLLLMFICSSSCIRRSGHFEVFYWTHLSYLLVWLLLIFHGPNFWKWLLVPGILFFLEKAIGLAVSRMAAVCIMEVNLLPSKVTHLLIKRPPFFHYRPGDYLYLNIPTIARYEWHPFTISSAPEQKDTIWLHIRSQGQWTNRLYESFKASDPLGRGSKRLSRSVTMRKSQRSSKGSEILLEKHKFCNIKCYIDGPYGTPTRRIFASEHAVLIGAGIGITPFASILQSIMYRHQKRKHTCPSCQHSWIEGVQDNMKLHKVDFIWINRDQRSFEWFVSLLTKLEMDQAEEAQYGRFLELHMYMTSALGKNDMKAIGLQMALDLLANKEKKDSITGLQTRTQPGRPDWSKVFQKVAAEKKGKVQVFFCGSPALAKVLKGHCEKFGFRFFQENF

SMILES	composite z-score [1]	z-score [2]	z-score [3]	z-score [4]	z-score [5]	composite z-score [6]	composite z-score [7]	composite z-score (Torsin-1A (Homo sapiens) [8])	composite z-score (Torsin-1A (Homo sapiens) [9])	composite z-score [10]	z-score [11]	composite z-score [12]	z-score [13]	z-score [14]	z-score [15]	z-score [16]	z-score [17]	z-score [18]	z-score [19]	z-score [20]
COc1ccc(C#Cc2ccc3c(c2)[C@]2(C(=O)N3)[C@H](c3ccccc3OCCO)N3[C@H](c4ccccc4)[C@H](c4ccccc4)OC(=O)[C@H]3[C@@H]2C(=O)O)cc1	0.535	-4.91 (inactive)	-1.66 (inactive)	-1.16 (inactive)	4.03 (inactive)	1.45	0.909	0.498	0.659	2.06	-0.181 (inactive)	1.27	0.123 (inactive)	0.267 (inactive)	-5.14 (inactive)	-0.867 (inactive)	0.25	0.441 (inactive)	-1.36 (inactive)	-0.669
COc1cc(CO)cc(I)c1O[C@H]1C=C(C(=O)NCCO)C[C@@H](N(CCN2CCOCC2)C(=O)C2CCOC2)[C@@H]1O (stereo not given in full)	-0.31	-0.846 (inactive)	0.367 (inactive)	0.495 (inactive)	-1.45 (inactive)	-0.512	-0.0195	0.055	0.399	0.309	3.66 (inactive)	-0.319	8.79 (active)	1.59 (inactive)	1.89 (inactive)	0.427 (inactive)	0.432	-0.568 (inactive)	1.29 (inactive)	0.233
CCOC(=O)C1=CCC(c2ccc(C)cc2)N(S(=O)(=O)c2ccc(C)cc2)C1 (stereo not given)	-0.273	-3.23 (inactive)	0.271 (inactive)	-0.527 (inactive)	-0.34 (inactive)	0.841	-0.0645	-0.0669	0.121	-0.396	-0.792 (inactive)	0.174	2.05 (inactive)	0.901 (inactive)	-0.628 (inactive)	0.509 (inactive)	-0.78	0.63 (inactive)	0.637 (inactive)	1.17
O=C1C2C=CC(C(O)C(c3ccccc3)c3ccccc3)N(n3cnnc3)C2C(=O)N1Cc1ccccc1 (stereo not given)	0.159	-0.0706 (inactive)	0.738 (inactive)	0.182 (inactive)	0.202 (inactive)	1.12	0.057	0.0613	0.142	-0.0479	-1.48 (inactive)	0.169	2.36 (inactive)	1.26 (inactive)	-0.218 (inactive)	0.949 (inactive)	-0.429	0.67 (inactive)	-2.83 (inactive)	-0.766
CCOC(=O)C1=CCC(c2ccccc2)N(S(=O)(=O)CC[Si](C)(C)C)C1 (stereo not given)	-0.386	-4.87 (inactive)	-0.296 (inactive)	-0.322 (inactive)	0.497 (inactive)	-0.192	-0.363	1.04	0.673	-0.302	-0.348 (inactive)	-0.147	2.49 (inactive)	0.767 (inactive)	-0.0704 (inactive)	0.561 (inactive)	-0.215	0.183 (inactive)	0.976 (inactive)	-0.179
C=CCNC(=O)[C@H]1[C@@H]2C(=O)O[C@@H](c3ccccc3)[C@@H](c3ccccc3)N2[C@@H](c2ccc(OCCO)cc2)[C@]12C(=O)N(C(=O)OCCOC)c1ccccc12	0.25	-2.05 (inactive)	-0.478 (inactive)	0.802 (inactive)	9.23 (active)	0.614	0.0925	0.895	0.497	1.95	0.159 (inactive)	0.378	5.52 (inactive)	0.926 (inactive)	1.22 (inactive)	0.759 (inactive)	0.182	2.35 (inactive)	0.743 (inactive)	-1.51
CN1C(=O)C2C=CC(C(O)C3CC=CCC3)N(NC(=O)OC(C)(C)C)C2C1=O (stereo not given)	0.154	0.248 (inactive)	0.0321 (inactive)	0.626 (inactive)	0.257 (inactive)	1.15	0.0301	0.665	1.12	0.737	-1.49 (inactive)	-0.168	0.23 (inactive)	0.737 (inactive)	-0.138 (inactive)	0.312 (inactive)	-1.01	-0.92 (inactive)	-0.861 (inactive)	-0.716
C=C[C@H](COC(C)=O)N(C(=O)OC(C)(C)C)S(=O)(=O)c1ccc(Br)cc1	0.77	-0.121 (inactive)	-0.41 (inactive)	0.652 (inactive)	1.66 (inactive)	0.304	0.898	0.446	0.31	0.457	1.34 (inactive)	0.312	0.874 (inactive)	-0.141 (inactive)	-0.301 (inactive)	0.0544 (inactive)	0.314	0.406 (inactive)	0.356 (inactive)	-0.772
